Assay results as given in PubChem BioAssay AID1851 (National Center for Advancing Translational Sciences (NCATS), 2009).
Screen size: about 16,000 compounds; about 2,600 (16%) were called active. About 20% were inconclusive and are not listed. The list is a sample of the results. Unmarked numbers belong to inactive results. The call rests on the fitted dose curve; in most records, active means well fitted curve in the direction sought with a large enough effect; inconclusive means small, poorly fitted or top-dose-only effect, or effect the other way; inactive means no such curve, though single readings can be large or run the other way. Numbered stars: 1 amine (or outer) side, 2 acyl side, 3 side chain; on linkers, the order of the positions; unused ones are H or OH. Bridge positions count the residues as written; N and C are the ends. Square brackets hold non-standard residues; d marks the D form. Peptide text beside a SMILES is read from it. I, II: the chains in the order shown. Actinocin(9to1) = Cc1c2oc3c(C)ccc(C(=O)[*:1])c3nc-2c(C(=O)[*:2])c(N)c1=O; aThr = C[C@H](O)[C@H](N)C(=O)O; NMeV = CN[C@H](C(=O)O)C(C)C; Sar = CNCC(=O)O

Molecular target: Cytochrome P450 2D6 (Homo sapiens) (UniProt P10635)
Experiment: Cytochrome panel assay with activity outcomes
Settings: recombinant CYP, pro-luciferin dealkylation, luminescence, p450-cyp2d6; series mostly up to 57.1 µM; activity, negative = inhibition: at the top concentration
On the % scale 0 is the no-effect control and ±100 the full control effect.

Chain of Cytochrome P450 2D6 (Homo sapiens) (P10635 whole entry, looked up): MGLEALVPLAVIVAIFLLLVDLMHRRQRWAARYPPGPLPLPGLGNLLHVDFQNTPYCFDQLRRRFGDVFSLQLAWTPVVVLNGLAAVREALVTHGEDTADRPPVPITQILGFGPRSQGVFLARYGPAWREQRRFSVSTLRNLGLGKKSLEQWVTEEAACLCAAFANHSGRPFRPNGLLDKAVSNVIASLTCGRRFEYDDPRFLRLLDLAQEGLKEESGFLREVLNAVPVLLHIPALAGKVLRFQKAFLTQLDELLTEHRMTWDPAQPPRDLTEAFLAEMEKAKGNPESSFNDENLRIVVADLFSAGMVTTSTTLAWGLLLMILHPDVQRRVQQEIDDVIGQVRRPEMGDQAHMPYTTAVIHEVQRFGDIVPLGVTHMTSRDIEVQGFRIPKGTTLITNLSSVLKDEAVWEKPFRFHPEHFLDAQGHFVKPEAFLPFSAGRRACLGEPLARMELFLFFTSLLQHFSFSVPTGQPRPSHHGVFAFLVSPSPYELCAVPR

Compound | activity, negative = inhibition | AC50
CCOc1c(Cl)cc(C(=O)Nc2ccccc2-c2ccccc2)cc1Cl | – | 12.6 nM (active)
O=C(CCn1nc(-c2ccc(Cl)cc2)ccc1=O)N1CCOCC1 | -10.2% | –
Cc1noc(C)c1-c1cc(Nc2ccccc2)ncn1 | -1.67% | –
O=C(O)c1ccccc1OP(=O)(O)O | 5.46% [at 25.6 µM] | –
Cc1ccc(NNS(=O)(=O)c2ccc(C)cc2)cc1 | – | 5620 nM (active)
C#C[C@]1(O)CC[C@@H]2[C@H]3CCC4=CCCC[C@@H]4[C@@H]3CC[C@@]21C | -2.89% [at 25.6 µM] | –
Cc1ccc(S(N)(=O)=O)cc1NC(=O)/C=C/c1cccs1 | – | 14100 nM (active)
CCCCNC(=O)C1C2C=CC3(CN(Cc4ccccc4Cl)C(=O)C13)O2 (stereo unspecified) | -5.2% | –
COC(=O)[C@@]1(Cc2ccc(F)cc2)[C@H]2c3cc(C(=O)N4CCCC4)n(Cc4ccc(OC(F)(F)F)cc4)c3C[C@H]2CN1C(=O)c1ccccc1 | -3.56% | –
COCCn1c(C)cc(C2=NNC(=Nc3ccc(F)cc3)SC2)c1C | – | 7940 nM (active)
Cc1ccc(NC(=O)/C(=C\c2cccc([N+](=O)[O-])c2)NC(=O)c2cccs2)cc1 | -1.88% | –
O=C(NCC1CCCO1)C(c1cccnc1)N(C(=O)Cc1cccs1)c1cccnc1 (stereo unspecified) | 11.9% | –
Cn1c(=O)c(-c2ccccc2)nc2cnc(Oc3ccccc3)nc21 | -7.05% | –
Nc1nc(C(=O)O)c(N=Nc2ccccc2)c(=O)[nH]1 | -12.3% [at 11.4 µM] | –
O=C(CCN1C(=O)/C(=C/c2cccc(Br)c2)SC1=S)NNC(=O)c1cccnc1 | -8.93% | –
O=c1c(-c2cccs2)nc2cnc(Nc3ccccc3)nc2n1C[C@H]1CCCO1 | 1.23% | –
CCOC(=O)N1CCC(NC(=O)CSCc2cnn(-c3ccccc3)c2-n2cccc2)CC1 | -28.7% | –
C=CCn1c(SCC(=O)N2CC(=O)Nc3ccccc32)nc2scc(-c3ccccc3)c2c1=O | -13.4% | –
Cc1cccc(C(=O)N/N=C/c2ccc(OCC(=O)N3CCCCC3)cc2)c1 | -11.8% | –
CN1CCN(c2nc(-c3cccnc3)nc3ccccc23)CC1 | – | 10000 nM (active)
Cc1nn(C)c(Cl)c1NC(=O)OCc1ccc(Cl)cc1Cl | -12.9% | –
OC1(c2ccc(OC(F)F)cc2)CSC(=Nc2cccnc2)N1C1CC1 (stereo unspecified) | – | 2000 nM (active)
CC(C)=CCC/C(C)=C/CO/N=C1/C[C@@H](O)[C@@H](O)[C@@H]2[C@@H]3C(=O)N(Cc4ccccc4)C(=O)[C@H]3CC[C@@H]12 | 15% [at 11.4 µM] | –

Compound | activity, negative = inhibition | AC50
Cc1cccc(N2CCN(CC(=O)Nc3ccc(-n4cnnn4)cc3)CC2)c1C | 11.1% | –
O=[N+]([O-])c1c(NCCO)cc(Sc2nc3ccccc3s2)c2nonc12 | – | 14100 nM (active)
COc1ccc(C(=O)Nc2ccc(F)cc2F)cc1OC | -27.1% | –
Cc1ccc(/C=C2\OC(=O)c3ccccc32)cc1 | -8.38% | –
O=C(CNC1CCCCCC1)Nc1ccccc1N1CCCCC1 | – | 1410 nM (active)
COC(=O)[C@@]1(Cc2ccccc2)[C@H]2c3cc(C(=O)N4CCCC4)n(CC4CC4)c3C[C@H]2CN1C(=O)c1ccccc1 | -17.6% | –
Cc1ccc(-c2nnc(N(C)C(=O)c3cccnc3)s2)cc1 | -8.87% | –
Cc1cccc(CCNc2nc3ccccc3n3nnnc23)c1 | -2.97% | –
CC(=O)O[C@]1(C)N=NC2(CCCCC2)O1 | -4.7% [at 11.4 µM] | –
Cc1cccc(N2CCN(C(=O)CSCc3c(C)noc3C)CC2)c1C | -27.5% | –
CCCCSc1nc(C)cc(C)c1S(=O)(=O)c1ccccc1C | -21.8% | –
CC(C)CN(Cc1c(O)ccc2c3c(c(=O)oc12)CCC3)CC(C)C | – | 224 nM (active)
COCCn1c(=O)c(-c2cn(C)c3ccccc23)nc2cnc(Oc3ccccc3)nc21 | 8.26% | –
Cc1c2oc3c(C)ccc(C(=O)N[C@@H]4C(=O)N[C@@H](C(C)C)C(=O)N5CCC[C@@H]5C(=O)N(C)CC(=O)N(C)[C@@H](C(C)C)C(=O)O[C@H]4C)c3nc-2c(C(=O)N[C@@H]2C(=O)N[C@@H](C(C)C)C(=O)N3CCC[C@@H]3C(=O)N(C)CC(=O)N(C)[C@@H](C(C)C)C(=O)O[C@H]2C)c(N)c1=O (I: [aThr]V[dP][Sar][NMeV] / II: [aThr]V[dP][Sar][NMeV]; ester I:1-I:C, II:1-II:C; linker I:N-II:N via Actinocin(9to1)) | 2.32% | –
CCCNC(=O)c1c(C)cc(=O)oc1C | -29% | –
Cc1ccc(-c2nc3ccccc3s2)cc1NC(=S)NC(=O)c1ccccc1 | 2.81% | –
COc1ccc(/C=N/OCc2nc3c4c(ncn3n2)Oc2ccc3ccccc3c2C4c2ccccc2)cc1 (stereo unspecified) | -1.08% | –
O=S(=O)(c1cccc(C(F)(F)F)c1)N1CCC(c2cc(-c3cccc4ccccc34)n[nH]2)CC1 | -18.3% | –
O=c1onc2n1-c1cc(Br)ccc1OC2 | -11.9% | –
COc1cc(C)cc(OC)c1/C=C\C(=O)O | 2.34% [at 11.4 µM] | –
CCOC(=O)N1CCN(C(=O)c2cccn3c(=O)c4cc(Cl)ccc4nc23)CC1 | -19.7% | –
O=C(NCCc1ccccc1)C(=O)NN=C1CCCC1 | -4.67% | –
O=C(c1ccco1)N1CCC[C@@]2(CCN(Cc3ccccc3)C2)C1 | – | 2000 nM (active)
